According to PubChem BioAssay (NCI):
This is part of a sample that, as a whole, favours compounds with a hit. Of some 79,000 tested, about 15% had one in any assay. Values without a mark were called inactive. Calls of active or inactive are those of the source. No stated cut-off is given here; in the data, active means growth inhibition above about 70%; inactive means the rest.

Experiment: NCI Yeast Anticancer Drug Screen. Data for the rad14 strain (AID 159);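 further: 0% = growth of vehicle-treated control cultures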
Conditions: S. cerevisiae rad14 strain growth inhibition, active compounds read high
Procedure: Growth inhibition of yeast strains with defined genetic alterations is measured as a screen for potential anti-cancer activity. Selected strains with alterations in DNA damage repair or cell cycle control were exposed to compounds and growth inhibition was measured relative to vehicle treated controls. The strain used in this assay is rad14

**Q.** Which results are given for `CN(C)CCNC(=Cc1ccc2ccccc2[n+]1C)NCCN(C)C`?
**A.** growth inhibition (at 1.2 µM): -2%; growth inhibition (at 3.7 µM): -1%; growth inhibition (at 11.0 µM): -2%; growth inhibition (at 33.0 µM): -3%; growth inhibition (at 100.0 µM): -2%

**Q.** What does the source list for `O=C1C=C(Br)C(=O)c2ccccc21`?
**A.** growth inhibition (at 1.2 µM): 10%; growth inhibition (at 3.7 µM): 24%; growth inhibition (at 11.0 µM): 98% (active); growth inhibition (at 33.0 µM): 99% (active); growth inhibition (at 100.0 µM): 99% (active)

**Q.** Which results are given for `CCCCOc1ccc2nc(C)cc(N=[N+]=[N-])c2c1`?
**A.** growth inhibition (at 1.2 µM): 7%; growth inhibition (at 3.7 µM): 5%; growth inhibition (at 11.0 µM): 11%; growth inhibition (at 33.0 µM): 48%; growth inhibition (at 100.0 µM): 98% (active)

**Q.** With `O=C(O)c1c2ccc(Cl)cc2nc2[nH]c(=O)[nH]c(=O)c12` as the molecule, how does the growth inhibition (at 1.2 µM) read?
**A.** -14%

**Q.** What about the growth inhibition (at 3.7 µM) of the same molecule?
**A.** -16%

**Q.** What about the growth inhibition (at 11.0 µM) of the same molecule?
**A.** -21%

**Q.** What about the growth inhibition (at 33.0 µM) of the same molecule?
**A.** -22%

**Q.** What about the growth inhibition (at 100.0 µM) of the same molecule?
**A.** 3%

**Q.** With `CCCCCCCCCCCCOCCOCCOCC(N)=O` as the molecule, how does the growth inhibition (at 1.2 µM) read?
**A.** -9%

**Q.** What about the growth inhibition (at 3.7 µM) of the same molecule?
**A.** -11%

**Q.** And the growth inhibition (at 11.0 µM)?
**A.** -17%

**Q.** And the growth inhibition (at 33.0 µM)?
**A.** 97% (active)

**Q.** What about the growth inhibition (at 100.0 µM) of the same molecule?
**A.** 94% (active)

**Q.** Which results are given for `Cc1ccccc1NC(=O)c1c(C)oc2c1C(=O)c1ccccc1C2=O`?
**A.** growth inhibition (at 1.2 µM): -45%; growth inhibition (at 3.7 µM): -28%; growth inhibition (at 11.0 µM): -26%; growth inhibition (at 33.0 µM): 12%; growth inhibition (at 100.0 µM): 93% (active)

**Q.** For `CC(C)OC(=O)NNc1cccc(Cl)c1`, which growth inhibition (at 1.2 µM) is on record?
**A.** 4%

**Q.** And the growth inhibition (at 3.7 µM)?
**A.** 12%

**Q.** What about the growth inhibition (at 11.0 µM) of the same molecule?
**A.** 76% (active)

**Q.** What about the growth inhibition (at 33.0 µM) of the same molecule?
**A.** 98% (active)

**Q.** And the growth inhibition (at 100.0 µM)?
**A.** 98% (active)

**Q.** For `O=C(O)/C=C\C(=O)Nc1ccc2c(c1)Cc1cc(Cl)ccc1-2`, which growth inhibition (at 1.2 µM) is on record?
**A.** -3%

**Q.** What about the growth inhibition (at 3.7 µM) of the same molecule?
**A.** -4%

**Q.** And the growth inhibition (at 11.0 µM)?
**A.** -3%

**Q.** What about the growth inhibition (at 33.0 µM) of the same molecule?
**A.** 4%

**Q.** And the growth inhibition (at 100.0 µM)?
**A.** 29%
